Measurements published in PubChem BioAssay (NCATS).
“And” between values parts separate entries of the source, which are not always exact repeats. Identical values can stand only once. Records with an inconclusive call do not appear. Where a call stands in place of a potency, no number is given. A structure can be active in one record and inactive in another. The source made the active and inactive calls. The call rests on the fitted dose curve; in most records, active means well fitted curve in the direction sought with a large enough effect; inconclusive means small, poorly fitted or top-dose-only effect, or another doubt; inactive means no such curve, though single readings can be large; an effect the other way counts as inactive or inconclusive.

Tests used:
[1] = Viability qHTS for spleen associated tyrosine kinase inhibitor (SYKi) naive MV4-11 cells (AID 1963823); further: nearly all actives have a fitted effect of over 40% in size
How it was run: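 Viability of MV4-11 AML cells lacking prior SYK inhibitor exposure is scored by CellTiter-Glo luminescence following 72 hr compound incubation at 37 C, 5% CO2, seeded at 500 cells per well.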

[2] = Viability qHTS for spleen associated tyrosine kinase inhibitor (SYKi) drug resistant MV4-11 cells (AID 1963824); further: nearly all actives have a fitted effect of over 35% in size
How it was run: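 SYK-inhibitor-resistant MV4-11 AML cells were seeded at 500 per well onto compound and cultured 72 hours (37 °C, 5% CO2). CellTiter-Glo was then added, and after 10 min at room temperature, luminescence gave viability.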

[3] = Quantitative highthroughput screen to assess conditional lethalithy of NOMO1 cells grown in RPMI1640 with untreated serum (RPMI+s) (AID 1963876); further: nearly all actives have a fitted effect of over 35% in size
How it was run: (§1)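 Each medium arm—HPLM with 10% dialyzed FBS, or RPMI1640 with 5 mM glucose and 10% untreated or dialyzed FBS—was screened against an 11-point, 3-fold compound titration for 48 h at 37 °C, with CellTiter-Glo luminescence as endpoint.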

[4] = Quantitative highthroughput screen to assess conditional lethalithy of NOMO1 cells grown in RPMI1640 with dialyzed fetal bovine serum (RPMI+ds) (AID 1963877); further: nearly all actives have a fitted effect of over 30% in size; on Viability: series mostly up to about 46 µM
How it was run: as §1

[5] = Quantitative highthroughput screen to assess conditional lethalithy of NOMO1 cells grown in Human Plasma-Like Medium with dialyzed fetal bovine serum (HPLM+ds) (AID 1963878); further: nearly all actives have a fitted effect of over 35% in size
How it was run: as §1

[6] = Quantitative highthroughput screen to assess conditional lethalithy of P12 Ichikawa cells grown in Human Plasma-Like Medium with dialyzed fetal bovine serum (HPLM+ds) (AID 1963879); conditions: Potency: viability; further: nearly all actives have a fitted effect of over 35% in size; on Viability: series mostly up to about 46 µM
How it was run: as §1

[7] = Quantitative highthroughput screen to assess conditional lethalithy of SEM cells grown in Human Plasma-Like Medium with dialyzed fetal bovine serum (HPLM+ds) (AID 1963882); further: nearly all actives have a fitted effect of over 35% in size; on Viability: series mostly up to about 46 µM
How it was run: as §1

[8] = Quantitative highthroughput screen to assess conditional lethalithy of SEM cells grown in RPMI1640 with unreated serum (RPMI+s) (AID 1963883); further: nearly all actives have a fitted effect of over 35% in size
How it was run: as §1

[9] = Cellular viability qHTS for adrenocortical cancer (ACC) cell line SW-13 (AID 1963989); conditions: SW-13 ACC cells viability, CellTiter-Glo, 48 h; activity (max response): stronger effect = lower value; further: nearly all actives have a fitted effect of over 65% in size;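 on activity (max response): cells grown in serum-free medium with ITS supplement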
How it was run: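 Here, serum-free SW-13 cultures were dosed up to 46 uM. Following 48 h, ATP-dependent luminescence (CellTiter-Glo) reported viable cells, and logistic modeling produced IC50 values.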

[10] = Cellular viability qHTS for adrenocortical cancer (ACC) cell line NCI-H295R (AID 1963990); further: nearly all actives have a fitted effect of over 60% in size
How it was run: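 Viability of NCI-H295R after 48 h of treatment (final up to 46 uM) measured through cellular ATP luminescence.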

[11] = Quantitative highthroughput screen to assess conditional lethalithy of SEM cells grown in RPMI1640 with dialyzed fetal bovine serum (RPMI+ds) (AID 1963884); further: nearly all actives have a fitted effect of over 35% in size; on Viability: series mostly up to about 46 µM
How it was run: as §1

[12] = Quantitative highthroughput screen to assess conditional lethalithy of P12 Ichikawa cells grown in RPMI1640 with dialyzed fetal bovine serum (RPMI+ds) (AID 1963880); conditions: Potency: P12-Ichikawa viability; further: nearly all actives have a fitted effect of over 35% in size
How it was run: as §1

[13] = Quantitative highthroughput screen to assess conditional lethalithy of P12 Ichikawa cells grown in RPMI1640 with untreated serum (RPMI+s) (AID 1963881); conditions: Potency: viability; further: nearly all actives have a fitted effect of over 35% in size; on Viability: series mostly up to about 46 µM
How it was run: as §1
Potency means the concentration at half of the fitted maximal effect.

SMILES | Potency [1] | Potency [2] | Potency [3] | Potency [4] | Potency [5] | Potency [6] | Potency [7] | Potency [8] | activity (max response) [9] | Potency [10] | Potency [11] | Potency [12] | Potency [13] | Potency [9]
NNC(=O)c1ccncc1 | inactive | inactive | inactive | inactive | inactive | 16600 nM (active) | inactive | inactive | 13.1% (inactive) and -0.369% (inactive) | inactive |  |  |  | 
Cc1ccc(-n2nc(C(C)(C)C)cc2NC(=O)Nc2ccc(OCCN3CCOCC3)c3ccccc23)cc1 | 8.2 µM (active) | 2.59 µM (active) | inactive | inactive | inactive | inactive | 10500 nM (active) | 132 nM (active) | -16.6% (inactive) | inactive | 9350 nM (active) |  |  | 
c1ccc2c(Oc3nc(Nc4ccc(N5CCOCC5)cc4)c4ncn(C5CCCCC5)c4n3)cccc2c1 | 1.84 µM (active) and 2.35 µM (active) | 1.84 µM (active) and 4.17 µM (active) | inactive | inactive | inactive |  |  |  | -10% (inactive) | inactive |  | inactive | inactive | 
CCc1ccc(C(=O)Nc2cc(CN3CCN(C)CC3)cc(C(F)(F)F)c2)cc1C#Cc1cnc2ccnn2c1 | 2.59 µM (active) and 2.06 µM (active) | 3.66 µM (active) and 1.84 µM (active) | inactive | inactive | inactive | inactive |  |  |  |  |  |  | inactive | 10 µM (active)
N[C@@H](Cc1cc(I)c(Oc2cc(I)c(O)c(I)c2)c(I)c1)C(=O)O | inactive | inactive and 1.61 µM (active) | inactive | inactive | inactive |  | inactive | inactive | 3.69% (inactive) and -6.52% (inactive) |  | inactive | inactive | inactive | 
CC(C)C[C@H](NC(=O)[C@H](Cc1ccccc1)NC(=O)c1cnccn1)B(O)O | 0.0132 µM (active) | 9.4 nM (active) and 11.8 nM (active) | 46.9 nM (active) | 46.9 nM (active) | 46.9 nM (active) |  | 20.9 nM (active) | 18.7 nM (active) |  | 8.2 nM (active) and 35.5 nM (active) | 16.6 nM (active) | 37.2 nM (active) | 37.2 nM (active) | 20.6 nM (active) and 79.4 nM (active)
CNC(=O)[C@H](Cc1ccccc1)NC(=O)[C@H](CC(C)C)[C@H](CSc1cccs1)C(=O)NO | 5.25 µM (active) | 2.95 µM (active) | inactive | inactive | inactive |  | 16600 nM (active) |  | -14.2% (inactive) | inactive | 14800 nM (active) | 11800 nM (active) | 9350 nM (active) | 
C=CC(=O)N1CCc2ccc(-n3c(=O)ccc4cnc5ccc(-c6cnn(C)c6)cc5c43)cc21 | 0.632 µM (active) | 0.091 µM (active) | 7430 nM (active) | 4690 nM (active) | 3720 nM (active) |  |  | 3320 nM (active) |  | 0.506 µM (active) |  | 7430 nM (active) | 7430 nM (active) | 3.58 µM (active)
N#Cc1c(C2CCNCC2)cc(-c2c(O)cccc2OCC2CC2)nc1N | 5.9 µM (active) | 6.61 µM (active) | inactive | inactive | inactive |  |  |  |  |  |  | inactive | inactive | 28.2 µM (active)
O=C(NC1CCNCC1)c1[nH]ncc1NC(=O)c1c(Cl)cccc1Cl | 0.59 µM (active) | 0.411 µM (active) | 1320 nM (active) | 1180 nM (active) | 1180 nM (active) |  | 1050 nM (active) | 1320 nM (active) |  | 15.8 µM (active) | 1320 nM (active) | 2350 nM (active) | 1480 nM (active) | 1.12 µM (active)
Cc1ncc([N+](=O)[O-])n1CCO | inactive | inactive | inactive | inactive | inactive |  | inactive | inactive | -0.254% (inactive) | inactive | inactive | inactive | inactive | 
CC(C)C1CCC(C(=O)N[C@H](Cc2ccccc2)C(=O)O)CC1 (stereo not given in full) | inactive | inactive | inactive | inactive | inactive |  | inactive | inactive | 3.47% (inactive) and 2.35% (inactive) | inactive | inactive | inactive | inactive | 
COc1cc2ncnc(Nc3cccc(Br)c3)c2cc1OC | 4.68 µM (active) | 6.51 µM (active) and 5.25 µM (active) | inactive | inactive | inactive |  | inactive | inactive |  | inactive |  | inactive | inactive | 
COC(=O)c1ccc2c(C(=Nc3ccc(N(C)C(=O)CN4CCN(C)CC4)cc3)c3ccccc3)c(O)[nH]c2c1 | 32.6 nM (active) and 37.2 nM (active) | 58 nM (active) and 66.1 nM (active) | inactive | inactive | inactive |  |  |  |  | 10 µM (active) |  | inactive | inactive | 7.08 µM (active)
CN1CCN(CCCN2c3ccccc3Sc3ccc(C(F)(F)F)cc32)CC1 | 11.9 µM (active) and 18.6 µM (active) | 6.99 µM (active) and 21.1 µM (active) and 11.8 µM (active) | 1870 nM (active) | 2960 nM (active) | 2640 nM (active) | 13200 nM (active) |  | inactive |  | 23.1 µM (active) | inactive |  |  | 20.6 µM (active) and 25.1 µM (active)
